# Results published in PubChem BioAssay.
# The other results are listed elsewhere or left out. Unmarked numbers belong to inactive results. Active and inactive are the calls of the source. Rule as the data show it, unless noted: active = activation above about 8.9%; inactive = the rest.
# Key:
# [1] = system: HIV-1 integrase (multimerization); assay: stimulation of HIV-1 integrase oligomerization – biochemical, TR-FRET, counter-screen for LEDGF/p75 integration inhibitor project (AID 1053131); settings: TR-FRET HIV-1 integrase multimerization, at 7.7 µM, stronger effect = higher value
# [2] = compounds disturbing TR-FRET signal readout – biochemical, HIV-1 IN multimerization, artefact control for LEDGF/p75-dependent integration inhibitor project, confirmation (AID 1053135;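 active = inhibition above the mean over all tested compounds plus 3 SD, which no compound reached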;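 also: 0% = integrase with antibodies and DMSO and 100% = antibodies without integrase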); settings: TR-FRET optical interference counterscreen, at 7.7 µM, stronger effect = higher value
# [3] = system: HIV-1 integrase / human LEDGF/p75 complex; assay: blockers of LEDGF/p75-dependent integrase activity – biochemical, TR-FRET, confirmation (AID 1053136; in the data active = inhibition above about 14%); settings: TR-FRET LEDGF/p75-dependent HIV-1 integration, at 3.7 µM, stronger effect = higher value
Structure (SMILES),activation [1],inhibition [2],inhibition [3]
Cc1cc(Oc2ccc(Cl)cc2)nc(SCC(=O)c2ccccc2)n1,-0.31%,1.56%,-0.68%
CCOC(=O)/C(C#N)=C\c1c(C)cc(C)c(COC(C)=O)c1C,0.2%,-1.03%,3.21%
COc1ccc(NC(=O)C(NC(C)=O)C(=O)NCc2ccccc2Cl)cc1 (stereo unspecified),-0.36%,1.86%,2.33%
Cc1ccc(C(=O)N2CCCc3ccccc32)c(Cl)c1,-0.4%,2.02%,1.35%
Cc1cc(C(=O)NN=C/C=C/c2ccco2)n[nH]1,10.3% (active),-36.8%,6.81%
Cc1ccc(C(=O)OC(C)CN2CCOCC2)cc1 (stereo unspecified),0.25%,-1.23%,-2.32%
O=C(CN(C(=O)c1csnn1)c1cccc(Cl)c1)NC1CCCC1,-0.52%,2.68%,3.72%
Cn1c(SCc2nc3ccccc3s2)nnc1-c1ccc2c(c1)OCO2,0.47%,-2.33%,-2.11%
COc1cc(-c2nnc(NC(=O)CS(=O)(=O)c3ccc(Cl)cc3)o2)cc(OC)c1OC,0.46%,-2.3%,4.63%
CN(C)c1ccc(C(CC(=O)O)C(=O)O)cc1 (stereo unspecified),3.35%,-16.9%,0.73%
COc1ccc(S(=O)(=O)N2CCCCC2)cc1C(=O)NC1CCS(=O)(=O)C1 (stereo unspecified),-2.17%,10.9%,-3.25%
COc1ccccc1-c1cc(C(=O)NCCCn2ccnc2)no1,1.02%,-3.78%,-0.05%
Clc1cc(NC2CCCCC2)ncn1,-0.3%,1.2%,-4.64%
Cc1ccc(-c2nn(-c3ccccc3)cc2/C=C2\SC(=S)N(CCCCCC(=O)O)C2=O)o1,97.9% (active),-492%,41.5% (active)
Cc1sc2nc(SCC(=O)c3ccc(O)c(O)c3)n(Cc3ccco3)c(=O)c2c1C,8.33%,-41.9%,39.2% (active)
CCn1nc(C)c(CN2CCN(Cc3ccc(OC)c(C)c3C)C(CCO)C2)c1C (stereo unspecified),-0.07%,0.39%,-3.09%
COCCn1nnnc1C(c1cc2ccc(OC)cc2[nH]c1=O)N1CCc2ccccc2C1 (stereo unspecified),0.07%,-0.28%,0.92%
Cc1cc2c(c(=O)n1Cc1ccco1)C(c1ccccc1)C(C#N)=C(N)O2 (stereo unspecified),1.58%,-5.7%,-9.1%
Cc1cc(=O)n2[nH]c(-c3sccc3-n3c(C)ccc3C)cc2n1,4.52%,-16.3%,1.35%
CCc1cc2cc(OC)ccc2nc1SCC(=O)Nc1cc(OC)c(OC)cc1C(=O)O,-3.01%,15.3%,5.77%
Cc1cc(=O)oc2c3c(cc(OCC(=O)N[C@H](C(=O)O)c4ccccc4)c12)OC(C)(C)CC3,-0.04%,0.3%,-1.12%
NC1=NN(c2cccc(C(=O)O)c2)C(=O)C1,12.3% (active),-62%,-2.77%
Cc1ccc(/C=C/C(=O)Nc2ccc([N+](=O)[O-])c(NC(=O)/C=C/c3ccc(C)o3)c2)o1,14.2% (active),-71.7%,41.9% (active)
Cc1ccc(C(=O)N/C(=C/c2cccs2)C(=O)N2CCCCC2)cc1,-0.16%,0.87%,0.33%
Cc1ccc(C(=O)NC(=S)Nc2ccc3[nH]c(=O)[nH]c3c2)cc1C,-3.75%,19%,14.8% (active)
COc1ccc(C2CC(c3cccs3)=NN2C(=O)COC(=O)c2cc3ccccc3cc2O)cc1OC (stereo unspecified),-0.23%,1.12%,-6.48%
Cc1ccc(-c2cnc(NC(=O)CCC(=O)N(C)Cc3ccccc3)n2C)cc1,0.12%,-0.61%,-6.89%
